NSD2 HMT inh: NSD2 (human) methyltransferase inhibition; 310,000 tested, 0.54% active; inhibition, % at 12.5 µM; NSD2 peptide methylation, AlphaScreen, 120 min; in the data active = inhibition above about 50%
EBV LMP1 NFkB: inhibitors of Epstein-Barr LMP1-induced NF-kappaB reporter. LMP1-induced NF-kappaB luciferase reporter cells, luminescence. inhibition, % at 12.5 µM. 350,000 tested, 0.69% active. AID 504558; in the data active = inhibition above about 41%;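 note: 0% = neutral control wells and 100% = reference inhibitor control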
HIV Env fusion: inhibitors of HIV Env-mediated cell fusion; HeLa-JRFL Env/CEM21 cell fusion, luciferase; inhibition, % at 12.3 µM; 360,000 tested, 1.1% active; AID 651610;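 active = mean replicate inhibition score of at least 50 and every replicate individually at or above 50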;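 note: 0% = plate neutral controls and 100% = maraviroc near 300 nM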
Shn3 inh set2: reduces Shn3 3'UTR luciferase signal in osteoblasts; Clone20 osteoblast Shn3 3'UTR firefly luciferase, 24 h; inhibition, % at 12.5 µM; 360,000 tested, 0.52% active; AID 588674;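 active = mean inhibition of at least 75% with every replicate also reaching 75%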;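 note: 0% = median of neutral control wells and 100% = pilot-screen positive control compound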
PAX8 reporter: PAX8 transcriptional activity inhibition. RMG-I TPO-luciferase reporter, SteadyGlo, 24 h. inhibition, % at 12.6 µM. 360,000 tested, 1.2% active;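 active = mean replicate inhibition at least 60% with every replicate also reaching 60%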;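 note: luciferase light reporting Pax8 driven TPO promoter activity; plate controls were median of neutral control wells for no effect and mitoxantrone controls for full effect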
Glyco luc inh: N-linked glycosylation inhibition; reporter increase, % at 12.5 µM; D54 ERlucT glycosylation luciferase reporter, 24 h; percent of 100 nM tunicamycin response; 360,000 tested, 0.23% active;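 active = mean luciferase reporter signal, scaled so untreated is 0 and the glycosylation-blocking control 100, at or above a set limit in every replicate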;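 note: luciferase carries N-glycosylation sites so blocking glycosylation raises the light; 0% = median of neutral control wells and 100% = median of 100 nM tunicamycin wells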
Alpha artifact: AlphaScreen assay artifact in NSD2 counter-screen. shares compounds with NSD2 HMT inh. AlphaScreen artifact counterscreen, preloaded methylated H4 peptide. AC35, µM (doses to about 10 µM), inactives show at the highest dose activity change, negative = signal loss. 1,500 tested, 9.4% active; call rule not given here
The depositor's hits bear a star; ? = inconclusive; . = not tested or not shown; [ ] = remark or other dose. A selection: hits, their analogues and other compounds. The true share with any hit is near 2.8%.

SMILES	NSD2 HMT inh	EBV LMP1 NFkB	HIV Env fusion	Shn3 inh set2	PAX8 reporter	Glyco luc inh	Alpha artifact
N=C1SCC(=O)N1c1ncc(Cc2cccc(Cl)c2)s1	80.0*	-5.4	5.9	-41.8	-6.5	2.5	-0.6%
C[C@@H]1CN([C@@H](C)CO)C(=O)c2cccc(NC(=O)C3CCOCC3)c2O[C@H]1CN(C)C	.	.	.	.	-7.3	.	.
NNC(=S)Nc1ccc(Cl)cc1	-6.9	-1.4	-1.6	21.3	1.2	0.3	.
CCC(C(=O)NC(C)(C)C)n1c(-c2ccc(C)cc2)nc2ccccc21 (stereo not drawn)	.	.	-6.2	.	-15.5	.	.
NC(=O)c1nsc(C(=O)N(c2ccccc2)C(C(=O)NCC2CCCO2)c2ccc3ncccc3c2)c1N (stereo not drawn)	59.1*	-6.8	15.2	-2.5	21.4	-2.6	5.9%
CCOc1ccc(NC(=O)CSc2nnc(C34CC5CC(CC(C5)C3)C4)n2C)cc1	68.8*	0.8	31.1	23.4	.	-0.4	-2.0%
C[C@@H](NC(=O)C[C@H]1CC[C@@H]2[C@H](COC[C@@H](O)CN2Cc2cc(F)ccc2F)O1)c1ccccc1	.	.	-1.4[16.7 µM]	.	13.5	.	.
CC(C)(C)CN1CCNC(=O)C1CC(=O)N1CCC(C(=O)N2CCOCC2)CC1 (stereo not drawn)	78.6*	7.4	-1.5	-5.6	-19.1	-0.4	-4.3%
Cc1cc(=O)n2[nH]c(-c3ccco3)nc2n1	67.5*	-44.0	.	-4.5	.	2.0	-5.8%
O=C(C[C@@H]1CC[C@@H]2[C@H](COC[C@H](O)CN2C(=O)Nc2cc(Cl)cc(Cl)c2)O1)N1CCCCC1	.	.	.	.	10.8	.	.
Cc1ccc(S(=O)(=O)N[C@@H]2C=C[C@@H](CC(=O)NCc3ccncn3)O[C@H]2CO)cc1	.	.	-4.2[16.7 µM]	.	15.9	.	.
CN(C)c1cc(N/N=C/c2ccc(Cl)cc2)nc(N(C)C)n1	99.6*	-16.4	-1.5	28.3	32.6	0.3	-4.4%
CCN1/C(=C/c2ccc3cc(C)cc(C)c3[n+]2CC)Sc2cc(C)ccc21	113.2*	29.0	24.1	65.0	101.5*	11.2	9.69µM*
CC(C)NC(=O)N(C)C[C@H]1Oc2c(NC(=O)NC3CCCCC3)cccc2C(=O)N([C@@H](C)CO)C[C@@H]1C	.	.	2.4[16.7 µM]	.	.	.	.
O=C(O)COc1ccc2c(c1)O/C(=C\c1ccco1)C2=O	65.9*	-6.7	-5.5	1.1	-5.5	1.8	-2.1%
O=C(Nc1ncccc1O)c1ccc2c(c1)OCCO2	6.9	32.4	2.8	-133.9	-61.3	2.8	.
CCOC(=O)C1CCN(c2nc(N)c3c(N)nc(SCC(=O)O)cc3c2C#N)CC1	101.3*	1.0	-40.2	-7.5	3.6	1.8	-5.5%
O=C1/C(=C/c2ccc(O)c(O)c2)SC(=S)N1Nc1ccccc1	88.1*	-1.2	.	4.1	.	-3.7	2.35µM*
Cc1c(C)n(Cc2ccccc2)c2ccc(C(=O)OCCCN(C)C)cc12	90.4*	-3.7	28.7	-5.5	10.0	-7.5	-10.8%
CN1CCC/C1=C/C=C1\SC(=S)NC1=O	52.8*	-11.9	8.5	-33.6	-5.6	2.8	2.3%
COc1ccc(-n2c3nc4ccccc4nc3c3c(=N)oc(C)nc32)cc1	115.3*	-40.0	.	-6.0	.	-2.3	3.0%
O=C1C(Cl)=C(NCCN2CCOCC2)C(=O)c2ccccc21	101.3*	8.3	3.8	11.0	10.5	7.5	1.3%
CCCNC(=O)C1(C)CCN(C(=O)c2ccccc2F)C1 (stereo not drawn)	0.1	.	7.4	-29.8	0.9	3.1	.
CN1[C@@H]2c3ccc(-c4ccncc4)c(=O)n3C[C@H]1[C@H](CO)[C@H]2C(=O)N1CCC(Cc2ccccc2)CC1	.	.	10.2[16.7 µM]	.	1.9	.	.
COc1cccc(-c2ccc(C3[C@H]4CNC[C@@H]3N4Cc3cncnc3)cc2)c1 (stereo partly drawn)	.	.	.	.	9.1	.	.
SMILES	NSD2 HMT inh	EBV LMP1 NFkB	HIV Env fusion	Shn3 inh set2	PAX8 reporter	Glyco luc inh	Alpha artifact
CCOC(=O)C1CCCN(Cc2cc(Br)ccc2OC)C1 (stereo not drawn)	.	0.5	-10.5	-73.4	.	1.5	.
CCCC(=O)Nc1ccc2c(c1)C(=O)N(C)C[C@H](OC)[C@@H](C)CN(CCC(F)(F)F)[C@@H](C)CO2	.	.	3.3[16.7 µM]	.	14.5	.	.
COc1ccc(CCNC(=O)C2CCN(C(=O)c3ccccc3C)CC2)cc1	50.8*	2.1	5.7	9.7	4.8	-1.1	-2.0%
CC[n+]1ccc(/C=C/c2ccc(N(C)C)cc2)c2ccccc21	94.2*	?	22.8	88.0*	94.6*	?	8.67µM*
CCCCCOC(=O)c1c(N)n(CCOC)c2nc3ccccc3nc12	61.3*	14.9	11.5	-14.0	.	6.1	7.5%
C/C(C/C(C)=C1/SC(=S)NC1=O)=C1\SC(=S)NC1=O	131.8*	-2.3	11.5	-8.6	10.2	-0.6	-15.1%
O=C1c2cccc(Cl)c2C(=O)c2c1cccc2N1CCCC1	73.9*	-10.3	.	-26.8	.	1.3	1.14µM*
O=C(N[C@H]1CC[C@@H](CCNS(=O)(=O)c2cccc(Cl)c2)O[C@H]1CO)c1ccc(F)cc1	.	.	-19.0[16.7 µM]	.	0.0	.	.
O=C(C1CCCCC1)N1CC2(C1)[C@H](c1ccccc1)[C@H](CO)N2Cc1ccccc1F	.	.	.	.	22.0	.	.
COc1ccc(S(=O)(=O)N2CCOCC2)cc1NC(=O)Cc1sc(C)nc1-c1ccc(F)cc1	-1.8	4.7	11.4	3.0	15.2	-2.5	.
Fc1ccc(N2CCN(c3ccc4c(C(F)(F)F)cc(C(F)(F)F)nc4n3)CC2)cc1	121.0*	3.5	12.9	7.4	.	-6.0	-2.5%
NC1=C(Cl)C(=O)c2ccc(S(N)(=O)=O)cc2C1=O	114.0*	87.6*	62.7*	98.4*	120.9*	-19.9	-1.8%
Cn1c(=O)[nH]c2nnc(-c3ccc(Cl)c(Cl)c3)nc2c1=O	106.6*	11.6	-28.8	-56.5	-93.1	-8.0	-1.6%
Cc1c(C(=O)c2no[n+]([O-])c2C(=O)c2cnn(C)c2C)cnn1C	66.4*	7.8	.	31.9	.	1.6	-3.7%
COC(=O)C[C@@H]1CC[C@H]2[C@@H](COc3ccc(NC(=O)c4ccc(F)cc4)cc3C(=O)N2C)O1	.	.	-25.9[16.7 µM]	.	-0.5	.	.
COc1cc(NS(=O)(=O)c2ccc(NC(=S)NC(=O)/C=C/c3ccco3)cc2)ncn1	149.5*	-2.8	7.6	4.1	7.9	-0.2	-3.7%
CC(=O)N1CC[C@@H]2[C@H]1c1cc(-c3cccc(F)c3)ccc1N(C)[C@@H]2CO	.	.	.	.	17.2	.	.
C[C@@H]1CCCCO[C@H](CN(C)Cc2ccc(Cl)c(Cl)c2)[C@@H](C)CN([C@@H](C)CO)C(=O)c2cc(NC(=O)C3CCCCC3)ccc2O1	.	.	-8.1[16.7 µM]	.	.	.	.
CC(=O)NCCN1C(=O)C2C3c4ccccc4C(c4ccccc43)C2C1=O (stereo not drawn)	75.7*	2.1	-48.2	0.3	.	-0.8	-3.7%
O=C1CCN2C=Nc3cccc4ccc1c2c34	114.7*	4.2	40.8	-5.6	-12.6	5.6	2.7%

Compound activity (PubChem)
